The whole screen tested about 6,200 compounds, of which about 2,900 (47%) were called active. No stated cut-off is given here; in the data, active means inhibition above about 50%; inactive means the rest. The set was probably picked from earlier hits. The list shows a part of the results.

This assay is described as follows: Mycobacterium tuberculosis growth inhibition, primary screen (AID 1259343). The settings on record: inhibition: at 10 µM, active compounds read high; outcome: 10 uM.
One may read the inhibition as the relative decrease from the control value, in per cent. As to `CCCc1cc(=O)[nH]c(-n2nc(C)cc2NC(=O)c2cccc(Cl)c2)n1`, the inhibition is 101% (active).

Consider `Cc1csc(NC(=O)COc2c(C)cc(Cl)cc2C)n1`, for which the inhibition was 73.9% (active).

For `Cc1ccc(-n2ncc3c(C4CC4)nn(C)c(=O)c32)cc1C`, the inhibition was 47.4% (inactive). In the case of `C=C(C)CSc1n[nH]c(=S)s1` it was 58.8% (active); in that of `O=C1CCCCC1Sc1nnc(Nc2ccccc2)s1` (stereo not given), 6.48% (inactive). Next, `NC(CCc1ccccc1)c1csc(Nc2nncc3ccccc23)n1` (stereo not given): 81% (active); `CC(C)Cn1c(CN(C)Cc2ncc[nH]2)nc2ccccc21`: 29.8% (inactive); `COc1cc(OC)cc(-c2cc3c(Nc4ccccn4)nccc3n2C)c1`: 57% (active). As to `CNS(=O)(=O)c1ccc(C(=O)Nc2ccc(C)c(C)c2)o1`, the inhibition was -15.4% (inactive). For `Fc1ccc(OCc2nc(CSc3nnnn3C3CC3)cs2)cc1`, the inhibition is 4.6% (inactive). In the case of `CCOc1ccc(-c2ccc(=O)n(Cc3ccccc3)n2)cc1`, the inhibition is 41.1% (inactive). In the case of `CN(C)C(=O)CSc1ncnc2sc3c(c12)CCCC3`, the inhibition was 85.3% (active). With `CCCCCCCSc1nnc2[nH]c(=O)cc(N)n12`, the inhibition entry was “inactive”.

On to `CCN(CC)CCN(C(=O)c1ccnn1CC)c1nc2c(C)c(Cl)ccc2s1`, for which the inhibition was 38.3% (inactive). In the case of `Nc1cc(S(=O)(=O)Nc2ccc(Cl)cc2)ccc1Cl` it was 89.1% (active); in that of `CCN(CC)P(=S)(C=C1N(C)c2ccccc2C1(C)C)CC` (stereo not given), 87.2% (active); in that of `Clc1cccc(OCOCOc2cccc(Cl)c2)c1`, 1.77% (inactive). Regarding `COc1cccc(CNc2nccn(-c3cccc(Cl)c3)c2=O)c1`, the inhibition is 13.4% (inactive).

Consider `CC(C)c1ccc(S(=O)(=O)c2ccc(Cl)cc2)cc1`, for which the inhibition is -10.2% (inactive). Next, `COC(=O)c1sc2c(c1N)CCC(C(C)(C)C)C2` (stereo not given): 29.1% (inactive); `CCCc1cc(=O)[nH]c(-n2nc(C)cc2NC(=O)C(C)(C)CCl)n1`: 102% (active); `Cc1ccc(Nc2nc(C)c([N+](=O)[O-])c(N3CCOCC3)n2)c(C)c1`: 2.59% (inactive). Take `Cc1cccc(-n2cc(CNCc3ccc(C)o3)c(-c3cccc(F)c3)n2)c1`: the inhibition was 46.5% (inactive). `O=C1C(=Cc2cccs2)CCC1=Cc1cccs1`: the inhibition is 103% (active). In the case of `CCCc1nc(CN(C)c2nc(C)nc3sccc23)no1` it was 14.1% (inactive). Next, `CCc1noc(CSC2=Nc3ccccc3CS2)n1`: 23% (inactive); `N#Cc1c(Cl)nsc1NCCC1CC2CCC1C2` (stereo not given): 96.1% (active). Next, `CCNC(=O)NC(=O)CSc1nnc(Nc2ccc(C(C)C)cc2)s1`: 85% (active); `FC(F)(F)c1nc2n(n1)C(c1ccc(Cl)cc1)C1=C(N2)c2ccccc2SC1` (stereo not given): 36.9% (inactive). As for `COc1ccc(OCc2cc(C(=O)NCc3cccc(F)c3)no2)c(Cl)c1`, the inhibition is 34.7% (inactive). As for `Cc1ccc(F)cc1NS(=O)(=O)c1cc(Cl)sc1Cl`, the inhibition was 94.1% (active).

Regarding `Cc1ccc(OCc2cn(-c3ccc(Cl)cc3)nn2)cn1`, the inhibition is 24.1% (inactive). In the case of `CC(NC(=O)c1ccc([N+](=O)[O-])o1)C12CC3CC(CC(C3)C1)C2` (stereo not given) it was 106% (active). Consider `CCOC(C)c1nc(CN2CCc3cc(Br)ccc32)cs1` (stereo not given), for which the inhibition was 28.4% (inactive).

With `Cc1cccc(OCC(=O)NC(C)c2cc3ccccc3o2)c1C` (stereo not given), the inhibition was 83.5% (active). For `CCCN(C)c1cc(Oc2ccc(C)cc2)ncn1`, the inhibition was 25.2% (inactive). In the case of `Cc1cc(=O)[nH]c(-n2nc(C3CC3)cc2NC(=O)c2c(F)cccc2F)n1` it was 99.2% (active); in that of `O=C(c1cc2cc(Cl)ccc2o1)N1CCN(S(=O)(=O)c2ccccc2Cl)CC1`, 42.3% (inactive); in that of `COc1ccc(CNc2ccc([N+](=O)[O-])cc2)cc1`, 4.07% (inactive). Next, `CCCc1cc(=O)[nH]c(SCCOc2ccc(OCC)cc2)n1`: -6.11% (inactive).

`N#CCSc1nnc(-c2ccc3c(c2)OCO3)o1`: the inhibition is 97.5% (active). In the case of `O=C(NCCNc1ncc(C(F)(F)F)cc1Cl)C1Cc2ccccc2S1` (stereo not given) it was 46.4% (inactive); in that of `CCC(=O)c1ccc(O)c(CC=C(C)C)c1`, 20.6% (inactive); in that of `CCC/C=C/c1ccc(NC(C)=O)nc1`, 92.5% (active). Next, `COCC(=O)N1CCC(C(=O)Nc2ccc(-c3cccc(C)c3)cc2)CC1`: “inactive”; `c1cc(-c2ccc3c(c2)CCO3)ccc1CNC1CCCC1`: 75% (active). In the case of `CCCc1cc(NC)n2nc(C)c(-c3ccccc3)c2n1`, the inhibition was 95.4% (active). In the case of `O=C(O)c1cccnc1Nc1ccc(Cl)c(Cl)c1` it was 63.9% (active).

Take `CC(C)C1=NOC(c2nc(C(C)c3ccccc3)no2)C1` (stereo not given): the inhibition is 30.4% (inactive). For `CNC(=O)NC(=O)C(C)Sc1nnc(Nc2ccc(C)cc2)s1` (stereo not given), the inhibition is 54.2% (active). In the case of `Cc1nc(SCC(=O)C23CC4CC(CC(C4)C2)C3)nc(C)c1C` it was 45% (inactive); in that of `CC(C)S(=O)(=O)c1ccc(C(=O)Nc2onc3c2CCC3)cc1`, 84.8% (active).

With `CCSc1nnc(SCc2cccc(OC)n2)s1`, the inhibition was 90.4% (active).

With `Cc1ccc(O)c(C(=O)N(C)Cc2ccccc2C(F)(F)F)c1`, the inhibition was 14.5% (inactive). Next, `O=C1CSC(=NN=Cc2cc(Br)ccc2O)N1`: 102% (active); `N#Cc1c(Cl)nsc1NC1CCSc2c(F)cccc21` (stereo not given): 11.2% (inactive); `CCCc1cc(=O)[nH]c(-n2nc(C)cc2C)n1`: 6.1% (inactive). As for `CN(Cc1ccc(F)cc1)C(=O)NCc1ccc2c(c1)OCO2`, the inhibition was 67.4% (active). In the case of `Clc1cccc(Nc2nc3nonc3n3nnnc23)c1` it was 54.3% (active); in that of `Cc1ccc2oc(CN3CCN(c4cc(N)nc(N)n4)CC3)c(C)c2c1`, 34.6% (inactive); in that of `Oc1c(C(c2ccc(F)cc2)N2CCOCC2)ccc2cccnc12` (stereo not given), 82.2% (active). Take `CCc1cc(=O)[nH]c(-n2nc(C)cc2NC(=O)C2c3ccccc3Oc3ccccc32)n1`: the inhibition was 101% (active).

For the compound `O=C1NC(=S)NC(=O)C1=Cc1ccc(OCc2ccc(Cl)cc2)cc1`, the inhibition is 97.1% (active). Next, `O=C(O)c1cc(-c2ccccc2F)nc2cc(-c3ccc(Cl)cc3)nn12`: 88.1% (active); `O=C1CCC(C(=O)N(Cc2ccc(F)cc2)c2nc(-c3ccccc3)cs2)=NN1`: 64.5% (active). In the case of `CC1CCc2nc(NC(=O)Cc3c(F)cccc3Cl)sc2C1` (stereo not given) it was 59.4% (active); in that of `Oc1cc(-c2cccc3c2Sc2ccccc2S3)cc2c1OCCNC2`, 22% (inactive). In the case of `O=C(NNC(=O)c1cc(-c2ccccc2)no1)c1ccco1` it was 96% (active); in that of `O=C(CCl)NCCCCCCCCCNC(=O)CCl`, 93.8% (active). Consider `CC(C)CNc1nn2cc(C(C)(C)C)nc2s1`, for which the inhibition is 43.8% (inactive). Next, `COc1ccc(-c2nc(-c3ccccc3F)cs2)cc1OC`: 12.5% (inactive); `COc1cccc(C(C)N(C)Cc2nc(-c3cccc(Cl)c3)oc2C)c1` (stereo not given): -0.61% (inactive); `O=C1/C(=C\c2ccc(Cl)cc2)COc2ccccc21`: 93.1% (active). For `CCN(CC)CCCC(C)NC(=O)c1cc(-c2ccc(OC)cc2)nc2cc(C(C)(C)C)nn12` (stereo not given), the inhibition is 58.1% (active). In the case of `Clc1ccc(C2CN(Cc3cc(-c4cccnc4)no3)CCO2)cc1` (stereo not given) it was 6.33% (inactive).
